# How the values were obtained:
# Assay in all cases: DAPPL (digital affinity profiling via proximity ligation, sequencing); 10 mM Tris-HCl pH 7.5, 50 mM NaCl, 1 mM DTT, 4% glycerol, room temperature, 30 min; GST-TFs on glutathione beads, 16-mer random dsDNA library, 0.1% formaldehyde crosslink after washing; high values mean tight binding
# FLI1 = target: T1, FLI1 (Homo sapiens, UniProt Q01543 1-452); settings: protein: recombinant; tags: N-terminal GST; dsDNA, one strand shown
# T1 sequence: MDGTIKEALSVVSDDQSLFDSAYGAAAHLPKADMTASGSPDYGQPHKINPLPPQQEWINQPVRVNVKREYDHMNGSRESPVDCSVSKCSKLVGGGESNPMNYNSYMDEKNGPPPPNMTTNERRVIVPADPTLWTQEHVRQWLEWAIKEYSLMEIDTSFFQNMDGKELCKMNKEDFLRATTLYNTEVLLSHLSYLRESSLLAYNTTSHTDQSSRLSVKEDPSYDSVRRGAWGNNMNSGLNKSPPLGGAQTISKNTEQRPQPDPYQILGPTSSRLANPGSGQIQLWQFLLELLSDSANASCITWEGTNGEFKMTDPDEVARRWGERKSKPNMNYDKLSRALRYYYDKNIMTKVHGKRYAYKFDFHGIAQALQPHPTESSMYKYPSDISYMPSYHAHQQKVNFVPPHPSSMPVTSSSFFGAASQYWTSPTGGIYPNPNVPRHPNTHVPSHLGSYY
# Summary of the method: (§1)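 Pools of DNA-barcoded human transcription factors, expressed in yeast as GST fusions on glutathione beads and combined with a tag-only sample, were incubated with 200 nmole of a 16-mer random double-stranded DNA library. Incubation took 30 min at room temperature in Tris/NaCl/DTT/glycerol buffer and was followed by washing, 0.1% formaldehyde crosslinking, proximity ligation (BsaI/T4 ligase, 1 h, 37 °C), PCR amplification and sequencing on an Illumina NextSeq500. Binding signal is the ratio of a hexamer's read frequency for a factor to its frequency for the tag-only sample.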
# ELK1 = target: T2, ELK1 (Homo sapiens, UniProt P19419 1-428); settings: protein: recombinant; tags: N-terminal GST; dsDNA, one strand shown
# T2 sequence: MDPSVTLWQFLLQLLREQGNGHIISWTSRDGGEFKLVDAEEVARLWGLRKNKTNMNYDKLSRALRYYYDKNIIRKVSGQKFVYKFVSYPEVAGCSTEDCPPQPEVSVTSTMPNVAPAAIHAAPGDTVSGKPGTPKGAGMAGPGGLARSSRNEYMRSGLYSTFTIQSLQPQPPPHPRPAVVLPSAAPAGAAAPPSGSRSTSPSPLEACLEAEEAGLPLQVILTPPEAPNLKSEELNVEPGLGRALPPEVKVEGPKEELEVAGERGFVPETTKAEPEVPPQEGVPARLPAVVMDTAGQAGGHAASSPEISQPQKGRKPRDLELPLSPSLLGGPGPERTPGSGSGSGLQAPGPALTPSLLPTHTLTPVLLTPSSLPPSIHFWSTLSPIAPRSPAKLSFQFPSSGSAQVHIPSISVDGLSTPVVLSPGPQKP
# Summary of the method: as §1
# GABPA = target: T3, GABPA (Homo sapiens, UniProt Q06546 1-454); settings: protein: recombinant; tags: N-terminal GST; dsDNA, one strand shown
# T3 sequence: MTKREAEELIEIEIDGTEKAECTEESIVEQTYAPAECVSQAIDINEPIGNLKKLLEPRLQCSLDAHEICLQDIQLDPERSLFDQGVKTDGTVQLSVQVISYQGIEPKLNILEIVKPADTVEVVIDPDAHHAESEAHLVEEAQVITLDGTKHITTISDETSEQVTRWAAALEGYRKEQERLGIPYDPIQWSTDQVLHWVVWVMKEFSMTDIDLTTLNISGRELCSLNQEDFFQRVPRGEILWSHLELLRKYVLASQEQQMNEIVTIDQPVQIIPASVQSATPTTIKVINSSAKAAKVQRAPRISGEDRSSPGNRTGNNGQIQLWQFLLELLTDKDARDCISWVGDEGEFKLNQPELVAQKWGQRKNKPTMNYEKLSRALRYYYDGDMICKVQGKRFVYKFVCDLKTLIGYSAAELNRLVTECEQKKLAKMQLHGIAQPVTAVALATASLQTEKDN
# Summary of the method: as §1
# ERG = target: T4, ERG (Homo sapiens, UniProt P11308 1-479); settings: protein: recombinant; tags: N-terminal GST; dsDNA, one strand shown
# T4 sequence: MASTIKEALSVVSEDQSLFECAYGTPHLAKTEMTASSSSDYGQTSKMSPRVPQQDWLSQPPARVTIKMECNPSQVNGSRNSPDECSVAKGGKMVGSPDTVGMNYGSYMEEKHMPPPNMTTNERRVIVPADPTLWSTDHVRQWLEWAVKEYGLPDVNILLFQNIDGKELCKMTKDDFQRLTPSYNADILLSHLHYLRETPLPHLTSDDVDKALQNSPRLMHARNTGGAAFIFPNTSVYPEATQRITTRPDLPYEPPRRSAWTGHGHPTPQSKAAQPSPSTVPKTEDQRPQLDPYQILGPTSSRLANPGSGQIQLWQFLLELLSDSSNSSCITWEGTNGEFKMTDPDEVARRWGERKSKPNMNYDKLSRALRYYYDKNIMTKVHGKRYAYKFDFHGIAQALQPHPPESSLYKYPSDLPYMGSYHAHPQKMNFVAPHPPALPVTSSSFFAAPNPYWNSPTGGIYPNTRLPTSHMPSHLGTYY
# Summary of the method: as §1
# ELF1 = ELF1 (Homo sapiens, UniProt P32519 1-619); settings: protein: recombinant; tags: N-terminal GST; dsDNA, one strand shown
# Summary of the method: as §1
# EHF = target: T5, EHF (Homo sapiens, UniProt Q9NZC4 1-300); settings: protein: recombinant; tags: N-terminal GST; dsDNA, one strand shown
# T5 sequence: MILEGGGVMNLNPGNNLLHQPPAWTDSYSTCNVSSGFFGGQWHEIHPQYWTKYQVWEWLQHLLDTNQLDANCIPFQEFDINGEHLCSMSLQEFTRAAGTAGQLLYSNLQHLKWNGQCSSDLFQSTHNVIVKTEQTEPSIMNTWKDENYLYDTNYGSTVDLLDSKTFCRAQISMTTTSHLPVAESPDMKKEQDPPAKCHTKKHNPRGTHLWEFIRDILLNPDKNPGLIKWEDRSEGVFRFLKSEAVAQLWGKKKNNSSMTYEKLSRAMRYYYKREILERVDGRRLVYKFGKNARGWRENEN
# Summary of the method: as §1
# SPI1 = SPI1 (Homo sapiens, UniProt P17947 1-270); settings: protein: recombinant; tags: N-terminal GST; dsDNA, one strand shown
# Summary of the method: as §1
# SPIB = SPIB (Homo sapiens, UniProt Q01892 1-262); settings: protein: recombinant; tags: N-terminal GST; dsDNA, one strand shown
# Summary of the method: as §1
# ELK3 = target: T6, ELK3 (Homo sapiens, UniProt P41970 1-407); settings: protein: recombinant; tags: N-terminal GST; dsDNA, one strand shown
# T6 sequence: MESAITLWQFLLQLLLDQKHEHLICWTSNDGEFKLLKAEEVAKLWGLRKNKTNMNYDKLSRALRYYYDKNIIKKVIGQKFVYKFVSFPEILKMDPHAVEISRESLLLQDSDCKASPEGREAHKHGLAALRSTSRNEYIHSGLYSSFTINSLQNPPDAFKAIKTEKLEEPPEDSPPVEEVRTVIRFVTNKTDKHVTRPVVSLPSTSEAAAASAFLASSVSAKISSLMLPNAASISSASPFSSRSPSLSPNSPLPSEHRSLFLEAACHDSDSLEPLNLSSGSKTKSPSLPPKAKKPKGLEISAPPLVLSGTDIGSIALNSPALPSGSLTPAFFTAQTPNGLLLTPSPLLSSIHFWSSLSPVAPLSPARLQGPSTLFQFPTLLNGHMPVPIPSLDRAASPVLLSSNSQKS
# Summary of the method: as §1
# FEV = target: T7, FEV (Homo sapiens, UniProt Q99581 1-238); settings: protein: recombinant; tags: N-terminal GST; dsDNA, one strand shown
# T7 sequence: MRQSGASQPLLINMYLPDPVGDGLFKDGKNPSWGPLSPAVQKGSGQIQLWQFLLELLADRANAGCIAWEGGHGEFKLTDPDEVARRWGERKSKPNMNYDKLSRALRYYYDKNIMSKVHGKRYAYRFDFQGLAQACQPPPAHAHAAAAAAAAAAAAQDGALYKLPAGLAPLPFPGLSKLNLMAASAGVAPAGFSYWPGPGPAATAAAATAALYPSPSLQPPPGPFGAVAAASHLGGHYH
# Summary of the method: as §1
# ETV5 = ETV5 (Homo sapiens, UniProt P41161 1-510); settings: protein: recombinant; tags: N-terminal GST; dsDNA, one strand shown
# Summary of the method: as §1
# HSF1 = HSF1 (Homo sapiens, UniProt Q00613 1-529); settings: protein: recombinant; tags: N-terminal GST; chain copies: 3; dsDNA, one strand shown
# Summary of the method: as §1
# SPIC = target: T8, SPIC (Homo sapiens, UniProt Q8N5J4 1-248); settings: protein: recombinant; tags: N-terminal GST; dsDNA, one strand shown
# T8 sequence: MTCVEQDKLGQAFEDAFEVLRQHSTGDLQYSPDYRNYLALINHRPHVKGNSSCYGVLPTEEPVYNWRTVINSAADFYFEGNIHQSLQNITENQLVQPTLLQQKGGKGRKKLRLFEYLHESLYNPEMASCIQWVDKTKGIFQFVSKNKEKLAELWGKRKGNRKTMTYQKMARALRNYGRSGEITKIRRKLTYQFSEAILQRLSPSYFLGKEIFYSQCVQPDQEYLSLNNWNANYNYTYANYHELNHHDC
# Summary of the method: as §1
# ELF4 = ELF4 (Homo sapiens, UniProt Q99607 1-663); settings: protein: recombinant; tags: N-terminal GST; dsDNA, one strand shown
# Summary of the method: as §1
# ELK4 = target: T9, ELK4 (Homo sapiens, UniProt P28324-2 1-405); settings: protein: recombinant; tags: N-terminal GST; dsDNA, one strand shown
# T9 sequence: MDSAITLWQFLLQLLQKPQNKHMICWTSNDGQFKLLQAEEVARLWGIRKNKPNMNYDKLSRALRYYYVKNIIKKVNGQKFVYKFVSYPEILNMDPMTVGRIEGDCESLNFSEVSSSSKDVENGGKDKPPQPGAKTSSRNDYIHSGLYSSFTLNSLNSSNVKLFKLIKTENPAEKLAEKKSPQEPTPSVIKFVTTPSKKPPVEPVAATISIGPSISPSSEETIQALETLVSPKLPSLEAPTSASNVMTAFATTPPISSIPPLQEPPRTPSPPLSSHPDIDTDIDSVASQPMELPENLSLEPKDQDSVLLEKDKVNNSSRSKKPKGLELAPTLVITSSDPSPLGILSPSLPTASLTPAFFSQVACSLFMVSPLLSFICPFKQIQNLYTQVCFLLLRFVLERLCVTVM
# Summary of the method: as §1
# ETV2 = target: T10, ETV2 (Homo sapiens, UniProt O00321 1-342); settings: protein: recombinant; tags: N-terminal GST; dsDNA, one strand shown
# T10 sequence: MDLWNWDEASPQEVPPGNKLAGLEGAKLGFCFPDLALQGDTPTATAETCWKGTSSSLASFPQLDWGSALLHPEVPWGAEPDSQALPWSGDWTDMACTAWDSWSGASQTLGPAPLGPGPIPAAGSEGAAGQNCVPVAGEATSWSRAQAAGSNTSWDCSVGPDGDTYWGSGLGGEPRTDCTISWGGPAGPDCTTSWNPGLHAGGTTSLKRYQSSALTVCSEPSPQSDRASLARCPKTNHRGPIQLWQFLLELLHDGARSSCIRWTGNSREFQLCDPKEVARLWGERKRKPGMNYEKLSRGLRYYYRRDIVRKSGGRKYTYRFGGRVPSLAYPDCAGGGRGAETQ
# Summary of the method: as §1
# ELF3 = target: T11, ELF3 (Homo sapiens, UniProt P78545 1-371); settings: protein: recombinant; tags: N-terminal GST; dsDNA, one strand shown
# T11 sequence: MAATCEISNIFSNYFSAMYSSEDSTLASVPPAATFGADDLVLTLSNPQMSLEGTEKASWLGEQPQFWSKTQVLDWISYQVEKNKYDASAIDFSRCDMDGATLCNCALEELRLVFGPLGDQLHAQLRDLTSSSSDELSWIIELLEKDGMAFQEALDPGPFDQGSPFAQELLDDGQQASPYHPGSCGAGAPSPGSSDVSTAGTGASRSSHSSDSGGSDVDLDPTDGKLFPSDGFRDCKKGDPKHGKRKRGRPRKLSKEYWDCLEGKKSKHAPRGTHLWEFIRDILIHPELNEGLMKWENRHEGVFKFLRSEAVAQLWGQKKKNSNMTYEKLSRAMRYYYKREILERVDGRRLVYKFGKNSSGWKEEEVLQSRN
# Summary of the method: as §1
# CRX = CRX (Homo sapiens, UniProt O43186 1-299); settings: protein: recombinant; tags: N-terminal GST; dsDNA, one strand shown
# Summary of the method: as §1
# ETV1 = ETV1 (Homo sapiens, UniProt P50549 1-477); settings: protein: recombinant; tags: N-terminal GST; dsDNA, one strand shown
# Summary of the method: as §1
# ETV1, sequence (P50549 whole entry): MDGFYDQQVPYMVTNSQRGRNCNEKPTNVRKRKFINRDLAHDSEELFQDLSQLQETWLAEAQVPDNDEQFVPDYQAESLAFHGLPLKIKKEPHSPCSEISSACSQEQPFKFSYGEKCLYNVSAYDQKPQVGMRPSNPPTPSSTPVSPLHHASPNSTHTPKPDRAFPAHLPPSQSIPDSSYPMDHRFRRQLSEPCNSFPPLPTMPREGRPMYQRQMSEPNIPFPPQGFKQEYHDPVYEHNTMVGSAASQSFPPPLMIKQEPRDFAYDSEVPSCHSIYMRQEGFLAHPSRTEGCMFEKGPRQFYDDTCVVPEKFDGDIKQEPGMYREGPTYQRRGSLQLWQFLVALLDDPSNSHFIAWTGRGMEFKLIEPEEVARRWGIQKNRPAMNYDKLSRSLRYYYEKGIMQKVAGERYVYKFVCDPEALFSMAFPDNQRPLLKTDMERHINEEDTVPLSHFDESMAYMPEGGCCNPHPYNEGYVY
# ELF1, sequence (P32519 whole entry): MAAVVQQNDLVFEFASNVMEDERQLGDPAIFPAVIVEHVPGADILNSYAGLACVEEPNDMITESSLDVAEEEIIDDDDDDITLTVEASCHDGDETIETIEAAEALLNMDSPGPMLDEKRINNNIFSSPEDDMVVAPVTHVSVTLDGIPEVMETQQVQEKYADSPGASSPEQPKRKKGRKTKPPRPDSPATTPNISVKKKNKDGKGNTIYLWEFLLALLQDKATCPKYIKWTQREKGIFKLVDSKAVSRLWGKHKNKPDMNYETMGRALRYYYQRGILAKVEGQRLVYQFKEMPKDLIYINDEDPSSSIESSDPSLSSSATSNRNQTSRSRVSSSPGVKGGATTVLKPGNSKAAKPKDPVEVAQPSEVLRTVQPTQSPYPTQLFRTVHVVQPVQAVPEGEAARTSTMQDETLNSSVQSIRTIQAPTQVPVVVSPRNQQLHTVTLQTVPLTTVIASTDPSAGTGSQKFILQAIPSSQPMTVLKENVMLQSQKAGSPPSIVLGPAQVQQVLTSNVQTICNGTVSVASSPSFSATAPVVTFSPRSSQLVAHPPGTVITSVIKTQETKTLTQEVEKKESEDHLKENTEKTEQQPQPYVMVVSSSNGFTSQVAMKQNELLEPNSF
# ETV5, sequence (P41161 whole entry): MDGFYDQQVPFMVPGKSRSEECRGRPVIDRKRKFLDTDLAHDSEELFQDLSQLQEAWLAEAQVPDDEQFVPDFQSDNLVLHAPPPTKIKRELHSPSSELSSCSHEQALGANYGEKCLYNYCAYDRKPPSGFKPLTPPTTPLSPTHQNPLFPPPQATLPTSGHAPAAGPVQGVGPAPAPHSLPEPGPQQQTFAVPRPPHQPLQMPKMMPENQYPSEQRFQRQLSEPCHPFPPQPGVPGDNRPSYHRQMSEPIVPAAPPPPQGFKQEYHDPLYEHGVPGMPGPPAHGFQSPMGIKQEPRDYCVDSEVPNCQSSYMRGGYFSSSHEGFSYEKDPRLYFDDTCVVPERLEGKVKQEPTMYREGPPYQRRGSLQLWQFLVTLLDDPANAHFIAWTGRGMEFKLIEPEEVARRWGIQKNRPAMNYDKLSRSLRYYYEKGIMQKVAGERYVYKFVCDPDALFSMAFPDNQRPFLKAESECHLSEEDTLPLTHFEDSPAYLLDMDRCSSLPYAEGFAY
# HSF1, sequence (Q00613 whole entry): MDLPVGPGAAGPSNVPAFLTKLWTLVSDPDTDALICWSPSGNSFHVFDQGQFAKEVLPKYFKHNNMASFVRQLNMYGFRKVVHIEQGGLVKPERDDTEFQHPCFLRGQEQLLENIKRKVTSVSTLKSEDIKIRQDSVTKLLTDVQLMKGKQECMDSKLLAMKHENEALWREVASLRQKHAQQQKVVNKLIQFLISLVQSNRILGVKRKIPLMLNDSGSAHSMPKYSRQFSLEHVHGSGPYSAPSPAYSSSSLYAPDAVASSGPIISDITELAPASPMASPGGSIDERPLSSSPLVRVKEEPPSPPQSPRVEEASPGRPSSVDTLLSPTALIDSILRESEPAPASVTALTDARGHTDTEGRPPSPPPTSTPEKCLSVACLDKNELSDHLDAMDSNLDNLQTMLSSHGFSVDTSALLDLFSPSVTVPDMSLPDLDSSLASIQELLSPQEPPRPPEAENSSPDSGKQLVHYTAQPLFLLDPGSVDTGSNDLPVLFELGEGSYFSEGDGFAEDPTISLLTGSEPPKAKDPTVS
# ELF4, sequence (Q99607 whole entry): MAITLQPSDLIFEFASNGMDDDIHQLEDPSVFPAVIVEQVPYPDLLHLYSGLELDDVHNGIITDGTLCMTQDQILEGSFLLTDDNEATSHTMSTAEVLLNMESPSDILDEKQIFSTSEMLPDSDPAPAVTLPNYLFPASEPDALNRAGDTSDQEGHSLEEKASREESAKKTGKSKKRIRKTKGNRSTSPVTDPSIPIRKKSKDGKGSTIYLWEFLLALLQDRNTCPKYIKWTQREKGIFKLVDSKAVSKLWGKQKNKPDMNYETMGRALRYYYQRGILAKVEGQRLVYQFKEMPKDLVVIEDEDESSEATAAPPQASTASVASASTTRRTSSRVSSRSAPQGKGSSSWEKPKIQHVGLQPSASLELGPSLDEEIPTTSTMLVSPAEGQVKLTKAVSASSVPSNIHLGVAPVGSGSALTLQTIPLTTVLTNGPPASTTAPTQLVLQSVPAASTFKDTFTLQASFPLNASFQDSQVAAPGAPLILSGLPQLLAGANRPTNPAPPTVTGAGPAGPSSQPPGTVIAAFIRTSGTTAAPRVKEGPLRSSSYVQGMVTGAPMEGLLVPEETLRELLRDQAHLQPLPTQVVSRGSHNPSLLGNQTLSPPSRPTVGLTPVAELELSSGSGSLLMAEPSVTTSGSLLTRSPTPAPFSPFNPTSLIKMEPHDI
# CRX, sequence (O43186 whole entry): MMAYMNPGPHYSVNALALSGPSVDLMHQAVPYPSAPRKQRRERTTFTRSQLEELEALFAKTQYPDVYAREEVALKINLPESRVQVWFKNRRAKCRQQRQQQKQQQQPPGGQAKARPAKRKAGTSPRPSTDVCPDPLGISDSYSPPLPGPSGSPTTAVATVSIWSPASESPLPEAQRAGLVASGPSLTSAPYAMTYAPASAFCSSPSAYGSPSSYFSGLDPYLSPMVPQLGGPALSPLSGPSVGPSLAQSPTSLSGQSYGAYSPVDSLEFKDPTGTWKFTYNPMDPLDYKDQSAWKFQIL
# SPIB, sequence (Q01892 whole entry): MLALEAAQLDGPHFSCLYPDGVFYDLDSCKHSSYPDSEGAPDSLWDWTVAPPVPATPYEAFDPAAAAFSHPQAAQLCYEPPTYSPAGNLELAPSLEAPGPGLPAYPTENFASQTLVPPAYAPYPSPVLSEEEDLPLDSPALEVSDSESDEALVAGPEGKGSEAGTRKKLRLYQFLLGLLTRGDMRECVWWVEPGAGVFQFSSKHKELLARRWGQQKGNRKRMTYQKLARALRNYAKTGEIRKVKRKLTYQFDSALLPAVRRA
sequence,measurement,setting,value
ATTTCC,binding signal,FLI1,"3.94 fold enrichment (6-mer frequency, TF over GST control)"
same,binding signal,ELK1,"3.9 fold enrichment (6-mer frequency, TF over GST control)"
same,binding signal,GABPA,"3.59 fold enrichment (6-mer frequency, TF over GST control)"
same,binding signal,ERG,"5.18 fold enrichment (6-mer frequency, TF over GST control)"
same,binding signal,ELF1,"3.51 fold enrichment (6-mer frequency, TF over GST control)"
same,binding signal,EHF,"4.16 fold enrichment (6-mer frequency, TF over GST control)"
same,binding signal,SPI1,"3.71 fold enrichment (6-mer frequency, TF over GST control)"
same,binding signal,SPIB,"4.18 fold enrichment (6-mer frequency, TF over GST control)"
same,binding signal,ELK3,"4.09 fold enrichment (6-mer frequency, TF over GST control)"
same,binding signal,FEV,"6.05 fold enrichment (6-mer frequency, TF over GST control)"
same,binding signal,ETV5,"4.48 fold enrichment (6-mer frequency, TF over GST control)"
same,binding signal,HSF1,"1.66 fold enrichment (6-mer frequency, TF over GST control)"
same,binding signal,SPIC,"4.21 fold enrichment (6-mer frequency, TF over GST control)"
same,binding signal,ELF4,"3.62 fold enrichment (6-mer frequency, TF over GST control)"
same,binding signal,ELK4,"3.35 fold enrichment (6-mer frequency, TF over GST control)"
same,binding signal,ETV2,"4 fold enrichment (6-mer frequency, TF over GST control)"
same,binding signal,ELF3,"3.48 fold enrichment (6-mer frequency, TF over GST control)"
same,binding signal,CRX,"1.5 fold enrichment (6-mer frequency, TF over GST control)"
same,binding signal,ETV1,"4.04 fold enrichment (6-mer frequency, TF over GST control)"

# From PMC7862700, “An all-to-all approach to the identification of sequence-specific readers for epigenetic DNA modifications on cytosine”
